We go through 20 compounds from PubChem BioAssay (Tox21).

Records with an inconclusive call do not appear. Entries that show only a call come without a potency. Some structures have more than one record in an assay (separate samples or runs), and their calls can disagree. The source made the active and inactive calls. Unless noted, calls come from the whole dose curve.

Sequence of Thyrotropin receptor (Homo sapiens) (P16473 whole entry, looked up): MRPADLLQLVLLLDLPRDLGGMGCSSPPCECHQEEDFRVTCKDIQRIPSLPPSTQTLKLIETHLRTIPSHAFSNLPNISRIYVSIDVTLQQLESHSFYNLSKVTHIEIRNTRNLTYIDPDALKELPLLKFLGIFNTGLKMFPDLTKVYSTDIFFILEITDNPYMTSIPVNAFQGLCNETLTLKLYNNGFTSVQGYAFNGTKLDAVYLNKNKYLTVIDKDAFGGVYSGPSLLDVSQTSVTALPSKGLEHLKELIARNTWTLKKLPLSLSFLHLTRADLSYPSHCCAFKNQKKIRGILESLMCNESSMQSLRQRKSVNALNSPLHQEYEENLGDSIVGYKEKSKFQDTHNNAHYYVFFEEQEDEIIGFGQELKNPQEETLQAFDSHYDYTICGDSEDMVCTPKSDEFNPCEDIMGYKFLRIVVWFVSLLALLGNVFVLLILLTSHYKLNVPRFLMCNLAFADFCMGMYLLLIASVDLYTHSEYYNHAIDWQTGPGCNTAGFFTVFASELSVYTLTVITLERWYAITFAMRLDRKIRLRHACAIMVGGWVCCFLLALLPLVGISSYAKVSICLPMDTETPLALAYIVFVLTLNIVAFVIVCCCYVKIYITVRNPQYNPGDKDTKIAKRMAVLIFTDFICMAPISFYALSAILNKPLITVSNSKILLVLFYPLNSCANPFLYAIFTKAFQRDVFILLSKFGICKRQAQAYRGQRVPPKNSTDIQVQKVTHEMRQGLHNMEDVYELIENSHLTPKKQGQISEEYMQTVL

Test system in one assay: not listed separately
The experiment in a line: qHTS assay to identify small molecule antagonists of the estrogen related receptor signaling pathway with the pleiotropic PPARgamma coactivator (PGC) from Tox21 10K library (AID 1224841; call rule not given here; note: actives are mostly falling curves and most rising ones were filed inactive; nearly all actives have a fitted effect of over 50% in size; note: potency is the fitted concentration of half-maximal effect). The conditions noted are these: PGC/ERR reporter cell line, ONE-Glo luciferase, 18 h; series mostly up to 92.4 µM. In a few lines:
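qHTS antagonist format: PGC/ERR cells, 2k/well, compound in DMSO by pin transfer after 6 h attachment, 18 h treatment at 37 C, One-Glo luminescence read at 30 min.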
As for `O=c1ccc(=O)[nH][nH]1`, the Potency entry was “inactive”.

Consider `O=[N+]([O-])c1ccccc1`, for which the Potency entry is “inactive”.

On to `CC(=O)C=C(C)C`, for which the Potency entry was “inactive”.

Consider `BrCCBr`, for which the Potency result was “inactive”.

With `CCC(C)(CC)c1cc(NC(=O)c2c(OC)cccc2OC)on1`, the Potency was 30.7 µM (active) and inactive.

As for `Cc1ccc(N)cc1N`, the Potency result was “inactive”.

In the case of `O=[N+]([O-])c1ccc(Oc2ccc(Cl)cc2Cl)cc1`, the Potency entry is “inactive”.

Test system in a further assay: not listed separately
Kind of assay: qHTS assay to identify small molecule agonists of the estrogen related receptor signaling pathway with the pleiotropic PPARgamma coactivator (PGC) from Tox21 10K library (AID 1224842; active = well fitted activation curve with a large enough effect in the repeat runs; note: nearly all actives have a fitted effect of over 15% in size). The following applies: PGC/ERR reporter cell line, luciferase ONE-Glo, 18 h; series mostly up to 92.4 µM. The procedure, abridged:
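PGC/ERR reporter cells (NTP line) were seeded 2,000 per well, rested 6 h at 37 C/5% CO2, then pin-dosed with compounds in DMSO for 18 h at 37 C; luciferase read by One-Glo luminescence after 30 min at room temperature.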
With `O=c1ccc(=O)[nH][nH]1`, the compound was classed as inactive.

With `O=[N+]([O-])c1ccccc1`, the compound was called inactive.

As for `CC(=O)C=C(C)C`, the outcome was inactive.

For `BrCCBr`, the compound was classed as inactive.

For `CCC(C)(CC)c1cc(NC(=O)c2c(OC)cccc2OC)on1`, the call was inactive.

Turning to `Cc1ccc(N)cc1N`, the compound was classed as inactive.

Take `O=[N+]([O-])c1ccc(Oc2ccc(Cl)cc2Cl)cc1`: the compound was classed as inactive.

The target in the next assay is Thyrotropin receptor (Homo sapiens) (UniProt P16473). Kind of assay: qHTS assay to identify small molecule agonists of the thyroid stimulating hormone receptor (TSHR) signaling pathway (AID 1224843). Note: nearly all actives have a fitted effect of over 45% in size. The following applies: TSHR-HEK293 cells, cAMP HTRF, agonist mode, 30 min; series mostly up to 92.4 µM. The procedure, abridged:
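TSHR-expressing HEK293 cells (800 per well) were exposed to compounds for 30 min at room temperature. cAMP was then detected by HTRF competition with cAMP-d2 and anti-cAMP cryptate, read after 1 h at room temperature. Fifteen concentrations, triplicate.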
Turning to `C=CC(N)=O`, the Potency result is “inactive”.

Regarding `O=c1ccc(=O)[nH][nH]1`, the Potency result is “inactive”.

On to `CN(C)[C@@H]1C(=O)C(C(N)=O)=C(O)[C@@]2(O)C(=O)C3=C(O)c4c(O)cccc4[C@@](C)(O)[C@H]3C[C@@H]12`, for which the Potency entry is “inactive”.

Turning to `O=[N+]([O-])c1ccccc1`, the Potency result was “inactive”.

Regarding `CC1C=[C-]C=C1.[C-]#[O+].[C-]#[O+].[C-]#[O+].[Mn]`, the Potency result was “inactive”.

Consider `CCCN(CCC)N=O`, for which the Potency result was “inactive”.

Regarding `C1CN2CCN1CC2`, the Potency result was “inactive”.

Regarding `[N-]=[N+]=[N-]`, the Potency result is “inactive”.

For the compound `CC(Br)C(=O)O` (stereo not given), the Potency entry was “inactive”.

On to `CC(C)(Cl)Cl`, for which the Potency result was “inactive”.

For the compound `CCNc1nc(NC(C)(C)C)nc(SC)n1`, the Potency entry is “inactive”.

Consider `O=NN1CCCCCCC1`, for which the Potency entry was “inactive”.

Take `CC(=O)C=C(C)C`: the Potency result was “inactive”.

On to `OCCN(CCO)CCO`, for which the Potency result is “inactive”.

As for `Nc1c(Cl)c(Cl)nc(C(=O)O)c1Cl`, the Potency entry is “inactive”.

Consider `ClCc1cccnc1`, for which the Potency entry was “inactive”.
